PubChem BioAssay (NCATS)
Results filed as inconclusive are left out. A call without a number means that no potency is given here. The source made the active and inactive calls. Calls follow the shape of the dose curve; as a rule, active = well fitted inhibition curve with a large enough effect; inconclusive = small, poorly fitted or top-dose-only effect; inactive = no such curve, though single readings can be large or run the other way.

Tested on: not listed separately
Assay: qHTS for Inhibitors of the Aldehyde Dehydrogenase Family (ALDH1A2, ALDH1A3, ALDH2, ALDH3A1) (AID 2061307); also: nearly all actives have a fitted effect of over 50% in size; as to potency: test system not described further here
Details: ALDH inhibition qHTS; series mostly up to 50.3 µM
Potency is read from the fitted curve at half-maximal effect.

| SMILES | Potency |
| --- | --- |
| O=C1Nc2ccc(Cl)cc2/C1=C\c1cc(Cl)c(O)c(Cl)c1 | 10.1 µM (active) |
| O=C(C1CCN(Cc2ccccc2-c2ccccc2F)CC1)N1CCN(Cc2ccccc2)CC1 | inactive |
| COc1cccc(S(=O)(=O)N2CCC3(CC2)CC(CC(=O)NC2CC2)CCO3)c1 (stereo not given) | inactive |
| O=C(O)CN1C(=O)/C(=C/c2ccc(-c3cccc(Cl)c3)o2)SC1=S | 11.3 µM (active) |
| CCOC(=O)c1[nH]c2c(c1C)C(=S)CC(c1ccco1)C2 (stereo not given) | 8.96 µM (active) |
| NC(=O)C1CCN(c2nc(-c3ccc4ccccc4c3)cs2)CC1 | 5.65 µM (active) |
| CC(C)CCN(C)Cc1ccc(-c2ccccc2)cc1 | 25.1 µM (active) |
| Cc1nc(C(C)Nc2ncnc3ccc(-c4ccc5c(c4)OCO5)cc23)cs1 (stereo not given) | inactive |
| CC(=O)c1c(C)n(-c2ccc(Cl)cc2)c2ccc(OC(=O)COc3ccccc3)cc12 | inactive |
| COc1ccc(C2Nc3ccccc3C(=O)N2Cc2ccco2)cc1COc1ccc(N)cc1 (stereo not given) | 1.79 µM (active) |
| CN1CCN(c2ccc(NC(=O)CN(C)Cc3c(O)ccc4ccccc34)cc2)CC1 | 7.12 µM (active) |
| Cc1ccc(-c2cc(C(=O)NCc3cccc(F)c3)nn3cnnc23)cc1 | 8.91 µM (active) |
| CC(=O)c1c(C)n(-c2ccc(C)cc2)c2ccc(OC(=O)COc3ccccc3)cc12 | inactive |
| O=C1Nc2cc(Cl)ccc2/C1=C\c1cc(Cl)c(O)c(Cl)c1 | 3.57 µM (active) |
| CC(C)(C)c1ccc(S(=O)(=O)c2cnc(SCC(=O)Nc3ccc(F)c(Cl)c3)[nH]c2=O)cc1 | 12.7 µM (active) |
| COc1cccc(CNC(=O)c2ccc3c(c2)sc2nc(-c4ccccc4)cn23)c1OC | inactive |
| Cc1oc(-c2ccccc2F)nc1CS(=O)(=O)CC(=O)N1CCN(c2cccc(C(F)(F)F)c2)CC1 | inactive |
| COc1ccc(C(=O)N(Cc2ccco2)Cc2ccco2)c(O)c1 | 0.891 µM (active) |
| CCOC(=O)C1CCN(C(=O)C(C)(C)NC(=O)Nc2ccc(N(C)C)cc2)CC1 | inactive |
| CC(=O)Nc1sc2c(c1-c1csc3ccccc13)CCNC2 | inactive |

| SMILES | Potency |
| --- | --- |
| COc1ccc(C2=NN(CC(=O)NCCc3ccc(OC)c(OC)c3)C(=O)CC2)cc1 | inactive |
| Cc1cc(C)cc(-c2ccccc2C=O)c1 | inactive |
| CC(=O)N1CCN(c2ccc(NCc3ccc4c(c3)OCO4)cc2)CC1 | 8.96 µM (active) |
| CN(C)c1cccc(-c2cnc(N3CCC(c4ncc[nH]4)CC3)s2)c1 | 10.1 µM (active) |
| O=C(Cc1ccc(F)cc1)Nc1cccc(-c2nc3cccnc3s2)c1 | inactive |
| Cc1sc(NC(=O)Cc2ccc3c(c2)OCO3)nc1-c1ccc2c(c1)CCN2 | 20.1 µM (active) |
| O=C1Cc2cc(S(=O)(=O)N3CCN(c4ccc(F)cc4)CC3)ccc2N1 | inactive |
| COc1ccc(C2=Nn3c(nnc3-c3ccccc3OC)SC2)cc1OC1CCCC1 | 15.8 µM (active) |
| O=C(O)c1ccc2c(c1)C(=O)N(CCc1ccc(O)cc1)C2=O | inactive |
| Cc1ccc(CCN2C(=O)c3ccc(C(=O)O)cc3C2=O)cc1 | inactive |
| CN(C)c1ccc(-c2cc[nH]c(=O)c2N)cc1 | 12.7 µM (active) |
| N#Cc1nc(-c2ccc(COc3ccccc3)o2)oc1N1CCN(c2ccccc2)CC1 | inactive |
| COc1cc(NS(=O)(=O)c2cccc([N+](=O)[O-])c2)c2ncccc2c1 | 11.3 µM (active) |
| CCN(CC)CC(=O)c1c(C)n(C)c2ccc(OC)cc12 | inactive |
| CCC(=O)Nc1ccc(S(=O)(=O)NCc2ccc3c(c2)CCN3C(=O)c2ccc(C)cc2)cc1 | inactive |
| Cc1ccc(S(=O)(=O)Nc2cnccc2C(=O)Nc2nc(C(=O)O)cs2)cc1 | inactive |
| O=C1Cc2cc(S(=O)(=O)N3CCNCC3)ccc2N1 | inactive |
| Cc1cc(C)nc(NC(=S)N2CCN(c3ccc4cn(C)nc4c3)CC2)c1 | inactive |
| Cc1ccc(-c2ccccc2C=O)c(C)c1 | inactive |
| O=S1(=O)N=C(Oc2cccc3ccccc23)c2ccccc21 | 2.83 µM (active) |

Molecular target: Retinaldehyde dehydrogenase 3 (Homo sapiens) (UniProt P47895)
Assay: qHTS for Inhibitors of the Aldehyde Dehydrogenase Family (ALDH1A3) Confirmatory screens (AID 2061311); also: nearly all actives have a fitted effect of over 60% in size
Details: ALDH inhibition qHTS; series mostly up to 46 µM

| SMILES | Potency | activity change, negative = inhibition |
| --- | --- | --- |
| O=C1Nc2ccc(Cl)cc2/C1=C\c1cc(Cl)c(O)c(Cl)c1 | inactive | – |
| O=C(C1CCN(Cc2ccccc2-c2ccccc2F)CC1)N1CCN(Cc2ccccc2)CC1 | inactive | – |
| COc1cccc(S(=O)(=O)N2CCC3(CC2)CC(CC(=O)NC2CC2)CCO3)c1 (stereo not given) | inactive | – |
| O=C(O)CN1C(=O)/C(=C/c2ccc(-c3cccc(Cl)c3)o2)SC1=S | inactive | – |
| CCOC(=O)c1[nH]c2c(c1C)C(=S)CC(c1ccco1)C2 (stereo not given) | 12.7 µM (active) | – |
| NC(=O)C1CCN(c2nc(-c3ccc4ccccc4c3)cs2)CC1 | inactive | – |
| CC(C)CCN(C)Cc1ccc(-c2ccccc2)cc1 | 4.19 µM (active) | – |
| Cc1nc(C(C)Nc2ncnc3ccc(-c4ccc5c(c4)OCO5)cc23)cs1 (stereo not given) | inactive | – |
| CC(=O)c1c(C)n(-c2ccc(Cl)cc2)c2ccc(OC(=O)COc3ccccc3)cc12 | inactive | – |
| COc1ccc(C2Nc3ccccc3C(=O)N2Cc2ccco2)cc1COc1ccc(N)cc1 (stereo not given) | – | -17.5% [at 0.022 µM] (inactive) |
| CN1CCN(c2ccc(NC(=O)CN(C)Cc3c(O)ccc4ccccc34)cc2)CC1 | 22.5 µM (active) | – |
| Cc1ccc(-c2cc(C(=O)NCc3cccc(F)c3)nn3cnnc23)cc1 | 8.91 µM (active) | – |
| CC(=O)c1c(C)n(-c2ccc(C)cc2)c2ccc(OC(=O)COc3ccccc3)cc12 | inactive | – |
| O=C1Nc2cc(Cl)ccc2/C1=C\c1cc(Cl)c(O)c(Cl)c1 | inactive | – |
| CC(C)(C)c1ccc(S(=O)(=O)c2cnc(SCC(=O)Nc3ccc(F)c(Cl)c3)[nH]c2=O)cc1 | inactive | – |
| COc1cccc(CNC(=O)c2ccc3c(c2)sc2nc(-c4ccccc4)cn23)c1OC | inactive | – |
| Cc1oc(-c2ccccc2F)nc1CS(=O)(=O)CC(=O)N1CCN(c2cccc(C(F)(F)F)c2)CC1 | inactive | – |
| COc1ccc(C(=O)N(Cc2ccco2)Cc2ccco2)c(O)c1 | inactive | – |
| CCOC(=O)C1CCN(C(=O)C(C)(C)NC(=O)Nc2ccc(N(C)C)cc2)CC1 | 14.2 µM (active) | – |
| CC(=O)Nc1sc2c(c1-c1csc3ccccc13)CCNC2 | inactive | – |

| SMILES | Potency | activity change, negative = inhibition |
| --- | --- | --- |
| COc1ccc(C2=NN(CC(=O)NCCc3ccc(OC)c(OC)c3)C(=O)CC2)cc1 | inactive | – |
| Cc1cc(C)cc(-c2ccccc2C=O)c1 | inactive | – |
| CC(=O)N1CCN(c2ccc(NCc3ccc4c(c3)OCO4)cc2)CC1 | 11.3 µM (active) | – |
| CN(C)c1cccc(-c2cnc(N3CCC(c4ncc[nH]4)CC3)s2)c1 | 4 µM (active) | – |
| O=C(Cc1ccc(F)cc1)Nc1cccc(-c2nc3cccnc3s2)c1 | inactive | – |
| Cc1sc(NC(=O)Cc2ccc3c(c2)OCO3)nc1-c1ccc2c(c1)CCN2 | 12.7 µM (active) | – |
| O=C1Cc2cc(S(=O)(=O)N3CCN(c4ccc(F)cc4)CC3)ccc2N1 | inactive | – |
| COc1ccc(C2=Nn3c(nnc3-c3ccccc3OC)SC2)cc1OC1CCCC1 | 22.4 µM (active) | – |
| O=C(O)c1ccc2c(c1)C(=O)N(CCc1ccc(O)cc1)C2=O | inactive | – |
| Cc1ccc(CCN2C(=O)c3ccc(C(=O)O)cc3C2=O)cc1 | inactive | – |
| CN(C)c1ccc(-c2cc[nH]c(=O)c2N)cc1 | 20.1 µM (active) | – |
| N#Cc1nc(-c2ccc(COc3ccccc3)o2)oc1N1CCN(c2ccccc2)CC1 | inactive | – |
| COc1cc(NS(=O)(=O)c2cccc([N+](=O)[O-])c2)c2ncccc2c1 | 5.65 µM (active) | – |
| CCN(CC)CC(=O)c1c(C)n(C)c2ccc(OC)cc12 | inactive | – |
| CCC(=O)Nc1ccc(S(=O)(=O)NCc2ccc3c(c2)CCN3C(=O)c2ccc(C)cc2)cc1 | inactive | – |
| Cc1ccc(S(=O)(=O)Nc2cnccc2C(=O)Nc2nc(C(=O)O)cs2)cc1 | 20.1 µM (active) | – |
| O=C1Cc2cc(S(=O)(=O)N3CCNCC3)ccc2N1 | inactive | – |
| Cc1cc(C)nc(NC(=S)N2CCN(c3ccc4cn(C)nc4c3)CC2)c1 | 15.9 µM (active) | – |
| Cc1ccc(-c2ccccc2C=O)c(C)c1 | inactive | – |
| O=S1(=O)N=C(Oc2cccc3ccccc23)c2ccccc21 | 5.04 µM (active) | – |
